# Results reported in ChEMBL document CHEMBL1157539, “Thousands of chemical starting points for antimalarial lead identification” (Nature, 2010).
# Columns and labels:
# Plasmodium falciparum [1] = test: GSK_TCMDC: Inhibition of Plasmodium falciparum 3D7 in whole red blood cells, using parasite LDH activity as an index of growth. Test compounds present at 2uM; type: functional
# Plasmodium falciparum [2] = test: GSK_TCMDC: Inhibition of Plasmodium falciparum Dd2 in whole red blood cells, using parasite LDH activity as an index of growth. Test compounds present at 2uM; type: functional
SMILES,Inhibition (Plasmodium falciparum [1]) [%],Inhibition (Plasmodium falciparum [2]) [%]
Br.CC(C)(C)OC(=O)N[C@@H](CS(=O)(=O)CCNC(=N)COCc1ccccc1)C(=O)OC(C)(C)C,88,76
CCOc1cc(Cc2cnc(N)nc2N)ccc1OC.Cl,88,0
Cc1cccc(-c2c(C)nc(N)nc2N)c1,88,0
CN(C)C(=S)N/N=C1/C(=O)Nc2ccccc21,95,96
CCCCCCCN(Cc1ccc(OC(C)(C)C(=O)OCC)cc1)C(=O)Cc1ccc(F)cc1F,93,95
CCCCSc1ccc(CNCCCCCCNCc2ccc(SCCCC)c3ccccc23)c2ccccc12.CS(=O)(=O)O,94,48
O=c1c2ccc(Sc3ccccn3)cc2n(-c2ccccc2)c2cc(Sc3ccccn3)ccc12,89,70
CCC(C)c1cnc2nc(N)nc(N)c2c1C (stereo not drawn),97,1
CCCCNCCOc1ccc(-c2nc(-c3ccccc3)c(-c3ccccc3)[nH]2)cc1,100,34
O=C(NCCCCN1CCN(c2nsc3ccccc23)CC1)c1ccccc1C(=O)NCCCCN1CCN(c2nsc3ccccc23)CC1,100,22
COc1ccc(-c2cnc(N)nc2N)cc1Cl,84,1
Cc1nc(C)c(-c2ccc(Oc3ccc(Cl)cc3)cc2)c(O)c1I,88,49
CCCc1ccc(Cc2cnc3nc(N)nc(N)c3c2C)cc1,98,0
Cc1cc(O)c(-c2ccc(OCc3ccc(Cl)cc3)cc2)c(C)n1,93,76
